Assay results reported in article PMC7862700, “An all-to-all approach to the identification of sequence-specific readers for epigenetic DNA modifications on cytosine”.

Key:
Assay in all cases: DAPPL (digital affinity profiling via proximity ligation, sequencing); 10 mM Tris-HCl pH 7.5, 50 mM NaCl, 1 mM DTT, 4% glycerol, room temperature, 30 min; GST-TFs on glutathione beads, 16-mer random dsDNA library, 0.1% formaldehyde crosslink after washing; high values mean tight binding
Conditions in all cases: protein: recombinant; tags: N-terminal GST; dsDNA, one strand shown
[1] = target: T1, FLI1 (Homo sapiens, UniProt Q01543 1-452)
T1 sequence: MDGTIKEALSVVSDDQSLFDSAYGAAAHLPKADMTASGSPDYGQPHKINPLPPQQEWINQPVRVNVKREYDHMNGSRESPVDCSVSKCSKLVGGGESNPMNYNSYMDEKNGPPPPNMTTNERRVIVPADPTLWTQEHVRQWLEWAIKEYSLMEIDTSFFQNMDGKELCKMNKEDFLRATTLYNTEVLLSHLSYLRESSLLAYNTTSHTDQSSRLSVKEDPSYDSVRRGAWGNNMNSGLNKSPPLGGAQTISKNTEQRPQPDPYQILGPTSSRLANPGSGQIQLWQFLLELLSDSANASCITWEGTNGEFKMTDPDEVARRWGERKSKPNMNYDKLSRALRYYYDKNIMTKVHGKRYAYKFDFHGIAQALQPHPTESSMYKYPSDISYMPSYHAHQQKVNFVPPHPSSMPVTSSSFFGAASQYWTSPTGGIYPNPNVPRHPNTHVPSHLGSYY
In short: (§1)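 After expression in yeast as GST fusions, human transcription factors were bound to glutathione beads, DNA-barcoded and mixed with a tag-only sample. The pools were incubated with 200 nmole of a 16-mer random double-stranded DNA library in Tris/NaCl/DTT/glycerol buffer (30 min, room temperature), washed and crosslinked with 0.1% formaldehyde. Proximity ligation with BsaI/T4 ligase ran for 1 h at 37 °C, before PCR amplification and sequencing on an Illumina NextSeq500. Binding signal is a hexamer's read frequency for a factor divided by its frequency for the tag-only sample.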

[2] = target: T2, ELK1 (Homo sapiens, UniProt P19419 1-428)
T2 sequence: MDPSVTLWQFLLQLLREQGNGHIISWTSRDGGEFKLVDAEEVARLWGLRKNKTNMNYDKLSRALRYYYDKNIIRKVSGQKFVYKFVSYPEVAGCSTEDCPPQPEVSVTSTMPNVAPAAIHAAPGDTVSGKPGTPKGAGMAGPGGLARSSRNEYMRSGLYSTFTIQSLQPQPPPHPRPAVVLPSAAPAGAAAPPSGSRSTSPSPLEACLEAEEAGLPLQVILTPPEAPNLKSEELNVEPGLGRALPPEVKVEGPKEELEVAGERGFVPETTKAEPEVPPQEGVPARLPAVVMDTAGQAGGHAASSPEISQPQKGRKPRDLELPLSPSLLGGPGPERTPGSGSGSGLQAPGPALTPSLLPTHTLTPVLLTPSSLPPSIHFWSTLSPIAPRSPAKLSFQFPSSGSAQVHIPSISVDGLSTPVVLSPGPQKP
In short: as §1

[3] = target: T3, GABPA (Homo sapiens, UniProt Q06546 1-454)
T3 sequence: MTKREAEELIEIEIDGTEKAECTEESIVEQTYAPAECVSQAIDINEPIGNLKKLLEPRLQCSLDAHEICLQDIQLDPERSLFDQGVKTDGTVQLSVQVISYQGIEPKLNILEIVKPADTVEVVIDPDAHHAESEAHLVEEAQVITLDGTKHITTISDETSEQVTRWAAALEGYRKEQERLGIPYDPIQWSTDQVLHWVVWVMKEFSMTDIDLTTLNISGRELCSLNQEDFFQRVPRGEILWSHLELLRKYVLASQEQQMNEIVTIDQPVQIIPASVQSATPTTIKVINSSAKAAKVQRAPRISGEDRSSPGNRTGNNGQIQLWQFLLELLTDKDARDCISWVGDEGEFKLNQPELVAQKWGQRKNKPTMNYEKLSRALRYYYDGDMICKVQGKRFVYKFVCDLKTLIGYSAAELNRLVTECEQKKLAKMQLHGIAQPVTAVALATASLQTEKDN
In short: as §1

[4] = target: T4, ERG (Homo sapiens, UniProt P11308 1-479)
T4 sequence: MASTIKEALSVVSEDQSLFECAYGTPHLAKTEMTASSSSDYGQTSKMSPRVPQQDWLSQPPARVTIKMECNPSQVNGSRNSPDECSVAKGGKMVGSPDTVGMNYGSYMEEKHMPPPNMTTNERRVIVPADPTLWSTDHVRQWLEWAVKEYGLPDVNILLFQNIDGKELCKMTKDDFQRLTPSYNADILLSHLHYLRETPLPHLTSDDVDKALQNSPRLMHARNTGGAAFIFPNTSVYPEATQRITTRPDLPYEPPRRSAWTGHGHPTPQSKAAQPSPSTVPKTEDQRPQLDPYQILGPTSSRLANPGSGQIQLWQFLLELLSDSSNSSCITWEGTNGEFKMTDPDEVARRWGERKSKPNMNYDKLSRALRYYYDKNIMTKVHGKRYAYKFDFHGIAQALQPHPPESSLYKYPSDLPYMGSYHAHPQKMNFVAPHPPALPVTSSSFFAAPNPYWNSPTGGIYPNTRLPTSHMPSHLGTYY
In short: as §1

[5] = target: ELF1 (Homo sapiens, UniProt P32519 1-619)
In short: as §1

[6] = target: T5, EHF (Homo sapiens, UniProt Q9NZC4 1-300)
T5 sequence: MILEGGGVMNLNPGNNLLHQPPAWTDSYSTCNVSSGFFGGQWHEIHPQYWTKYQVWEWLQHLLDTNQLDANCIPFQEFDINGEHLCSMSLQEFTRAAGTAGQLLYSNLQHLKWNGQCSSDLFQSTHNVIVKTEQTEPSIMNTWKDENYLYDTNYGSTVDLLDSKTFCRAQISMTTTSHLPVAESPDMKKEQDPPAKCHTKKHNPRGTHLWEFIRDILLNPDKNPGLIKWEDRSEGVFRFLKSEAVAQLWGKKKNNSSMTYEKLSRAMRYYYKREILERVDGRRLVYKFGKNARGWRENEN
In short: as §1

[7] = target: SPI1 (Homo sapiens, UniProt P17947 1-270)
In short: as §1

[8] = target: SPIB (Homo sapiens, UniProt Q01892 1-262)
In short: as §1

[9] = target: T6, ELK3 (Homo sapiens, UniProt P41970 1-407)
T6 sequence: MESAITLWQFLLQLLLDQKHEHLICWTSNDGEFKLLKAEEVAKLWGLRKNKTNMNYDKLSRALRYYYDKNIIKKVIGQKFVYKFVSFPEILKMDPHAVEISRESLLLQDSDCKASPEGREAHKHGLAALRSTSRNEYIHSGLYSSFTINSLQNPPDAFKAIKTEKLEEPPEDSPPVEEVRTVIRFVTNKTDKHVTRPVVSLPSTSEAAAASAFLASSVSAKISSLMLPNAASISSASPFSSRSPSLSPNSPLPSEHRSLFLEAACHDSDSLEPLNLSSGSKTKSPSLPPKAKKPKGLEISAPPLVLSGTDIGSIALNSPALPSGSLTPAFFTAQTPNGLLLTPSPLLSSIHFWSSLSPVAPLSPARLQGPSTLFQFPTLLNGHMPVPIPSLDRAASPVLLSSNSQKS
In short: as §1

[10] = target: T7, FEV (Homo sapiens, UniProt Q99581 1-238)
T7 sequence: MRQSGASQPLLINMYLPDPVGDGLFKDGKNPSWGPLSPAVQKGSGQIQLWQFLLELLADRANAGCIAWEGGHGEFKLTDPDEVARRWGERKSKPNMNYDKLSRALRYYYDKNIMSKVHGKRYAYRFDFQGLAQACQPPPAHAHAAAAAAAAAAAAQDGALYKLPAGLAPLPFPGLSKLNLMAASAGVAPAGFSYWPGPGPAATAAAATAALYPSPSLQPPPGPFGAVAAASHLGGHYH
In short: as §1

[11] = target: ETV5 (Homo sapiens, UniProt P41161 1-510)
In short: as §1

[12] = target: T8, SPIC (Homo sapiens, UniProt Q8N5J4 1-248)
T8 sequence: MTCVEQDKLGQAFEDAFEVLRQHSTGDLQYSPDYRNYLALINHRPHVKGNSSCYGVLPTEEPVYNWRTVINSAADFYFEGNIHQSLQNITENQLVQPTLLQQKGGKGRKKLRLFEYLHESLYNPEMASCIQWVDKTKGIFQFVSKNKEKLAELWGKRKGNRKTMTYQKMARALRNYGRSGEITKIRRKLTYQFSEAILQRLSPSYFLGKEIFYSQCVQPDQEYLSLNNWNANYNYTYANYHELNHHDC
In short: as §1

[13] = target: ELF4 (Homo sapiens, UniProt Q99607 1-663)
In short: as §1

[14] = target: T9, ELK4 (Homo sapiens, UniProt P28324-2 1-405)
T9 sequence: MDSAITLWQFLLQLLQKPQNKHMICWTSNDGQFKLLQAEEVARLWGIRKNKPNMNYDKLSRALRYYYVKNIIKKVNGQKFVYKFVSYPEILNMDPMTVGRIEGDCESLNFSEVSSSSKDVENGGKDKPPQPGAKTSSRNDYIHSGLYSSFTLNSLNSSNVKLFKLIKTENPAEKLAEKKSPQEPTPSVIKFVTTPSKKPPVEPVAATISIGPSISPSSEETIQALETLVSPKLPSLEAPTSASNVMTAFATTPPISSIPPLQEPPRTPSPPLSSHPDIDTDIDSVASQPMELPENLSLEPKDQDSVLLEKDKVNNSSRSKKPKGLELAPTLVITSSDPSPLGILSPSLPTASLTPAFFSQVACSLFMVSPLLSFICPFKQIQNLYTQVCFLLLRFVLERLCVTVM
In short: as §1

[15] = target: T10, ETV2 (Homo sapiens, UniProt O00321 1-342)
T10 sequence: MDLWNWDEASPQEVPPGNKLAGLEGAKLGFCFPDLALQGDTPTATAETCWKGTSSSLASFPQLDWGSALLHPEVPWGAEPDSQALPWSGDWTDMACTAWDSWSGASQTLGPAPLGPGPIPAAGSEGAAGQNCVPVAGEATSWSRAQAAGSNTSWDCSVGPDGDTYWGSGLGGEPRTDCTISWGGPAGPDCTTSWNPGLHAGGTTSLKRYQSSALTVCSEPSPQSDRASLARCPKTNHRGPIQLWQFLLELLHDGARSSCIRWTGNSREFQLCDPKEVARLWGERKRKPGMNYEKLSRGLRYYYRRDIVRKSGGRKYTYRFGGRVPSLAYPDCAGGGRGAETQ
In short: as §1

[16] = target: T11, ELF3 (Homo sapiens, UniProt P78545 1-371)
T11 sequence: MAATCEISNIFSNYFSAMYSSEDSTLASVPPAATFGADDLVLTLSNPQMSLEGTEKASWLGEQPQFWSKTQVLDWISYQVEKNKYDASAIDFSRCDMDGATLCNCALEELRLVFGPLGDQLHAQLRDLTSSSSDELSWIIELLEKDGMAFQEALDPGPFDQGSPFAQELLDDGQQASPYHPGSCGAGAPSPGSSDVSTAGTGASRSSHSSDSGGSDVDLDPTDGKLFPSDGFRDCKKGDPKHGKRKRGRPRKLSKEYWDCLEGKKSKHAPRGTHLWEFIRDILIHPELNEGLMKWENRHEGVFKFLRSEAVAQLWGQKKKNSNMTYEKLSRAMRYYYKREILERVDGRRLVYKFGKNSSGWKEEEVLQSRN
In short: as §1

[17] = target: ETV1 (Homo sapiens, UniProt P50549 1-477)
In short: as §1

Chain of ETV5 (P41161 whole entry): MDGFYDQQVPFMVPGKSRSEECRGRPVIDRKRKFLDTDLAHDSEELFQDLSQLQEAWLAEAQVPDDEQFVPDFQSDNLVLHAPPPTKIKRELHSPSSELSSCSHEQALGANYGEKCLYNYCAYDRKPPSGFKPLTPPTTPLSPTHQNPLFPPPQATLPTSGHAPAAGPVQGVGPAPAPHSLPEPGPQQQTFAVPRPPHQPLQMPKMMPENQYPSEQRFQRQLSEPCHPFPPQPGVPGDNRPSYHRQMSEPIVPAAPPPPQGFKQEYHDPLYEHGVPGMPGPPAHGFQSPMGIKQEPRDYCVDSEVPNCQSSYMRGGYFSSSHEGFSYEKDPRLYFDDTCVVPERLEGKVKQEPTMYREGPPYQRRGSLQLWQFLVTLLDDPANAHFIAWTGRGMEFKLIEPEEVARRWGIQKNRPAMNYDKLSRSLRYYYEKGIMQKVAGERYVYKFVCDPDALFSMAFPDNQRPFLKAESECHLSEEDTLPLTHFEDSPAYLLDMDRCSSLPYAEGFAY
Chain of SPIB (Q01892 whole entry): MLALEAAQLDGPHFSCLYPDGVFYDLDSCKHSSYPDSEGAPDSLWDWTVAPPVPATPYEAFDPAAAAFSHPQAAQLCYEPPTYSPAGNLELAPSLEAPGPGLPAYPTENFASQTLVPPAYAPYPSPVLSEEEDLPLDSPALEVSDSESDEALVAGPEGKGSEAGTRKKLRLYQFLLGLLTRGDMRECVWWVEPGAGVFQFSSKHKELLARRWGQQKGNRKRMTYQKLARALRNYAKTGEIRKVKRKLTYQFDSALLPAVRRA
Chain of ELF1 (P32519 whole entry): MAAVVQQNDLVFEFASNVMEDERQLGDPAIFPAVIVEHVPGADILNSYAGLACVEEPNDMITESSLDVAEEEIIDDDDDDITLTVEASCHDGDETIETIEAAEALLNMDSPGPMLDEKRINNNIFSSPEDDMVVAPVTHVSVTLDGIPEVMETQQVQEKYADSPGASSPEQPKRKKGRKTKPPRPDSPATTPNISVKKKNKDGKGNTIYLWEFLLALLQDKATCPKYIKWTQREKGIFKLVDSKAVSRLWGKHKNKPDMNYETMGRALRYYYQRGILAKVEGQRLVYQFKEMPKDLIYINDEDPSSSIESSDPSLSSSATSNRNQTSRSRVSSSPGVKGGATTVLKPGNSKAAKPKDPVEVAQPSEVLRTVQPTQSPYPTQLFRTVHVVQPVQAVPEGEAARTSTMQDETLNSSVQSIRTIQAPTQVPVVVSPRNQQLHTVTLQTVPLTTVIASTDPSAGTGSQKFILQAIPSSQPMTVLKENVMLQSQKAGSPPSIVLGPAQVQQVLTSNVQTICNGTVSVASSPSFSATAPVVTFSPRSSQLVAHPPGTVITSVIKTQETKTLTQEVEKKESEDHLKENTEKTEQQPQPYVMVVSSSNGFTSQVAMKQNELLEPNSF
Chain of ETV1 (P50549 whole entry): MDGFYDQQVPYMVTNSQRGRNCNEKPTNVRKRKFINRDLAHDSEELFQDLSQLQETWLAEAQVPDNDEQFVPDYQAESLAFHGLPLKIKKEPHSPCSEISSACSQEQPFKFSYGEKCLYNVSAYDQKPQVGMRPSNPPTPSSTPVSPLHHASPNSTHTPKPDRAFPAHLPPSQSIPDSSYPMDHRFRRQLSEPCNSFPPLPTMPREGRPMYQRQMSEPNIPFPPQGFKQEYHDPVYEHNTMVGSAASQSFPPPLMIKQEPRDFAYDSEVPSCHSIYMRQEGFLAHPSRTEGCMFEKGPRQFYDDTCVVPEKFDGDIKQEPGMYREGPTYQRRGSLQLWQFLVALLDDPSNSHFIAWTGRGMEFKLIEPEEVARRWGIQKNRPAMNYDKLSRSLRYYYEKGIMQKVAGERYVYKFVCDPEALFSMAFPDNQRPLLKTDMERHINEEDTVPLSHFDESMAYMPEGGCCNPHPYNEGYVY
Chain of ELF4 (Q99607 whole entry): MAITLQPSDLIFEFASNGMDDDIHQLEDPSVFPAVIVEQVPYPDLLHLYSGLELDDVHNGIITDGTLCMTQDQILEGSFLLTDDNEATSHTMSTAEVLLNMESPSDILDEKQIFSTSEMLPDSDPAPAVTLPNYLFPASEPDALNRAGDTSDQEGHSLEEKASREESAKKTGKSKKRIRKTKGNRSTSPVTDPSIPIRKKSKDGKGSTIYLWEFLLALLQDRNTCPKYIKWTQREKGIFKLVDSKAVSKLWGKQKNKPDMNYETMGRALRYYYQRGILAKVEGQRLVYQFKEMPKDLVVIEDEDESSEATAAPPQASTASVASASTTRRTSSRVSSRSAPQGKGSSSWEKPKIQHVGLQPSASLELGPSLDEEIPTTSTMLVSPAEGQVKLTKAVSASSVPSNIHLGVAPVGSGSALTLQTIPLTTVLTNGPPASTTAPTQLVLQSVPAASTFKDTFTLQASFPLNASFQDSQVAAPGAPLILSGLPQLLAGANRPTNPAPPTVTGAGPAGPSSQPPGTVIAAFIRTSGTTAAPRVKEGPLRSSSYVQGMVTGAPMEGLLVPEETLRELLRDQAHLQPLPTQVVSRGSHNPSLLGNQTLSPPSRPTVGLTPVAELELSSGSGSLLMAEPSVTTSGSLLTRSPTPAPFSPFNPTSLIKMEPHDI

| Sequence | binding signal [1] | binding signal [2] | binding signal [3] | binding signal [4] | binding signal [5] | binding signal [6] | binding signal [7] | binding signal [8] | binding signal [9] | binding signal [10] | binding signal [11] | binding signal [12] | binding signal [13] | binding signal [14] | binding signal [15] | binding signal [16] | binding signal [17] |
| --- | --- | --- | --- | --- | --- | --- | --- | --- | --- | --- | --- | --- | --- | --- | --- | --- | --- |
| ACATCA | 1.11 fold enrichment (6-mer frequency, TF over GST control) | 1.12 fold enrichment (6-mer frequency, TF over GST control) | 1.09 fold enrichment (6-mer frequency, TF over GST control) | 1.14 fold enrichment (6-mer frequency, TF over GST control) | 1.16 fold enrichment (6-mer frequency, TF over GST control) | 1.23 fold enrichment (6-mer frequency, TF over GST control) | 1.13 fold enrichment (6-mer frequency, TF over GST control) | 1.07 fold enrichment (6-mer frequency, TF over GST control) | 1.11 fold enrichment (6-mer frequency, TF over GST control) | 1.17 fold enrichment (6-mer frequency, TF over GST control) | 1.17 fold enrichment (6-mer frequency, TF over GST control) | 1.13 fold enrichment (6-mer frequency, TF over GST control) | 1.19 fold enrichment (6-mer frequency, TF over GST control) | 1.14 fold enrichment (6-mer frequency, TF over GST control) | 1.22 fold enrichment (6-mer frequency, TF over GST control) | 1.15 fold enrichment (6-mer frequency, TF over GST control) | 1.15 fold enrichment (6-mer frequency, TF over GST control) |
| CCGGGT | 1.2 fold enrichment (6-mer frequency, TF over GST control) | 1.06 fold enrichment (6-mer frequency, TF over GST control) | 1.01 fold enrichment (6-mer frequency, TF over GST control) | 1.12 fold enrichment (6-mer frequency, TF over GST control) | 1.13 fold enrichment (6-mer frequency, TF over GST control) | 1.17 fold enrichment (6-mer frequency, TF over GST control) | 1.01 fold enrichment (6-mer frequency, TF over GST control) | 1.16 fold enrichment (6-mer frequency, TF over GST control) | – | 1.02 fold enrichment (6-mer frequency, TF over GST control) | 1.26 fold enrichment (6-mer frequency, TF over GST control) | 1.19 fold enrichment (6-mer frequency, TF over GST control) | 1.15 fold enrichment (6-mer frequency, TF over GST control) | 1.09 fold enrichment (6-mer frequency, TF over GST control) | 1.15 fold enrichment (6-mer frequency, TF over GST control) | 1.12 fold enrichment (6-mer frequency, TF over GST control) | 1.17 fold enrichment (6-mer frequency, TF over GST control) |
| GTATGC | 1.22 fold enrichment (6-mer frequency, TF over GST control) | 1.24 fold enrichment (6-mer frequency, TF over GST control) | 1.17 fold enrichment (6-mer frequency, TF over GST control) | 1.11 fold enrichment (6-mer frequency, TF over GST control) | 1.2 fold enrichment (6-mer frequency, TF over GST control) | 1.14 fold enrichment (6-mer frequency, TF over GST control) | 1.23 fold enrichment (6-mer frequency, TF over GST control) | 1.2 fold enrichment (6-mer frequency, TF over GST control) | 1.13 fold enrichment (6-mer frequency, TF over GST control) | 1.15 fold enrichment (6-mer frequency, TF over GST control) | 1.17 fold enrichment (6-mer frequency, TF over GST control) | 1.14 fold enrichment (6-mer frequency, TF over GST control) | 1.16 fold enrichment (6-mer frequency, TF over GST control) | 1.23 fold enrichment (6-mer frequency, TF over GST control) | 1.25 fold enrichment (6-mer frequency, TF over GST control) | 1.1 fold enrichment (6-mer frequency, TF over GST control) | 1.12 fold enrichment (6-mer frequency, TF over GST control) |
